Test results reported in PubChem BioAssay.
Active and inactive are the calls of the source.

Molecular target: Albumin (Bos taurus) (UniProt P02769)
Sequence (P02769 whole entry, looked up): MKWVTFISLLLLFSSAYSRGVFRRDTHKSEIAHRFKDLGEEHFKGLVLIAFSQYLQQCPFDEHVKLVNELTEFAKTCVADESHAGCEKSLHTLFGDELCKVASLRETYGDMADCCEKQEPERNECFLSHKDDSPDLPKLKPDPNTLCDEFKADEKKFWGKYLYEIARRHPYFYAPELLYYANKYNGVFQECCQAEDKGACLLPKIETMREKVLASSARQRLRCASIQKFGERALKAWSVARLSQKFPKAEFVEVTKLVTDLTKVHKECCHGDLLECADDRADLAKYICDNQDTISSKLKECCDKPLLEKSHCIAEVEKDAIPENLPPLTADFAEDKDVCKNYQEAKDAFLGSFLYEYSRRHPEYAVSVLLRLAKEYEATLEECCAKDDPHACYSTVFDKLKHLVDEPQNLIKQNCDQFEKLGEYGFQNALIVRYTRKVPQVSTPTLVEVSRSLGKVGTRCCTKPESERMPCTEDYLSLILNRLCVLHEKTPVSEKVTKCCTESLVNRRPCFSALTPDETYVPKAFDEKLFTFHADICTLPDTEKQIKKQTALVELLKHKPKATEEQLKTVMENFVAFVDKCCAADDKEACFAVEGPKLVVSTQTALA
Assay: compounds binding labelled BSA control protein – biochemical, small-molecule microarray, Alexa647 label, 635/667 nm fluorescence, artefact control for SMM control protein annotation, profiling panel (AID 1118);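 also: score merges 667 nm emission intensity and signal-to-noise per printed compound spot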
Settings: BSA-A647 binding, fluorescence 635 nm, higher = more signal
`C=CCNC(=O)[C@@H]1[C@H]2C(=O)O[C@H](c3ccccc3)[C@H](c3ccccc3)N2[C@H](c2ccc(O)cc2)[C@@]12C(=O)N(C(=O)OCCOC)c1ccc(C#CCNC(N)=O)cc12` gave a composite z-score of 0.803. Molecule `COCCOC(=O)N1C(=O)[C@@]2(c3cc(C#CCCO)ccc31)[C@H](C(=O)N1CCCCCCC1)[C@H]1C(=O)O[C@H](c3ccccc3)[C@H](c3ccccc3)N1[C@@H]2c1ccc(OCCO)cc1` has a composite z-score of 0.796. Work on `COC(=O)[C@@]1(CCC(=O)OC(C)(C)C)N=C(c2ccc(OCCCO)cc2)O[C@H]1c1ccccc1N=[N+]=[N-]` yielded a composite z-score of 0.373. `CCCCCN1CC=CC23O[C@@H]4/C=C\CCC(C)OC(=O)C4[C@H]2C(=O)N(C(C)CO)[C@@H]3C1=O` (some centres undefined) gave a composite z-score of -0.671. With `Cc1ccc(S[C@]2(C(=O)NC3CC3)CC(=O)N(Cc3ccccc3)[C@@H]2c2ccc(CO)cc2I)cc1` the composite z-score was 0.596. `O=C1NC(=O)C2C1C=CC(C(O)c1cccs1)N2Nc1ccc(Cl)cc1Cl` (centres undefined) showed a composite z-score of 0.165. For `C=CCC(OC(C)=O)[C@@H]1[C@@H](N(Cc2ccc(-c3ccccc3)cc2)C(=O)c2cccc3ccccc23)c2cc(OCCCO)ccc2N1C(=O)c1ccc(-c2ccccc2)cc1` (some centres undefined), the composite z-score was -0.0695. In the case of `CCOC(=O)C[C@H]1[C@H](OC(=O)c2ccc(C(=O)c3ccccc3)cc2)[C@@H](NC(=O)c2ccccc2)c2cc(OCCCO)ccc2N1C(=O)c1ccc2ccccc2n1`, the composite z-score is reported as 0.783. Work on `COc1cc2c(cc1O)C(C1CC1)N(Cc1sc3ccccc3c1Cl)CC2` (centres undefined) yielded a composite z-score of 0.718.

Tested on: not listed separately
Assay: probe aXIP binding to arrayed compounds – biochemical, NeuroSMM set, 635/667 nm fluorescence, primary screen (AID 1119);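 also: probe is the protein aXip251-270 applied at 1 µg/mL to compound-printed slides; binding of probe to printed compounds measured as 667 nm fluorescence plus signal to noise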
Settings: small-molecule microarray, higher = more signal, called active from +8 up or from −8 down
For `COCCOC(=O)N1C(=O)[C@@]2(c3ccccc31)[C@H](c1ccc(O)cc1)N1[C@H](c3ccccc3)[C@H](c3ccccc3)OC(=O)[C@H]1[C@@H]2C(=O)Nc1nc2ccccc2s1`, the composite Z-score was -0.434 (inactive). With `NC(=O)NCC#Cc1ccc2c(c1)[C@]1(C(=O)N2)[C@H](C(=O)Nc2nc3ccccc3s2)[C@H]2C(=O)O[C@H](c3ccccc3)[C@H](c3ccccc3)N2[C@@H]1c1ccccc1OCCO` the composite Z-score was 1.24 (inactive). With `COCCOC(=O)N1C(=O)[C@@]2(c3ccccc31)[C@H](c1ccccc1OCCO)N1[C@H](c3ccccc3)[C@H](c3ccccc3)OC(=O)[C@H]1[C@@H]2C(=O)N1CCN(c2ncccn2)CC1` the composite Z-score was 1.6 (inactive). In the case of `COC(=O)[C@@]1(Cc2ccc(F)cc2)[C@H]2c3cc(C(=O)N4CCCC4)n(CCCNc4ncc(C(F)(F)F)cc4Cl)c3C[C@H]2CN1C(=O)c1ccccc1`, the composite Z-score is reported as -0.585 (inactive). With `CC(C)C[C@@H]1NC(=O)[C@@H]2C[C@H](C(=O)NCc3ccc(F)cc3)[C@H](c3cccc(OCCO)c3)N2C1=O` the composite Z-score was 0.532 (inactive). In the case of `C=CCC(OC(C)=O)[C@@H]1[C@@H](N(Cc2cc3ccccc3o2)C(=O)c2cccc3ccccc23)c2cc(OCCCO)ccc2N1C(=O)c1ccc(-c2ccccc2)cc1` (some centres undefined), the composite Z-score is reported as -0.418 (inactive). With `C#C[C@H](O[Si](C#Cc1ccc(Oc2ccccc2)cc1)(C(C)C)C(C)C)c1ccccc1` the composite Z-score was 0.29 (inactive). For `O=C1N[C@@H](Cc2ccccc2)C(=O)N2[C@@H]1C[C@@H](C(=O)O)[C@H]2c1cccc(OCCO)c1`, the composite Z-score was 0.108 (inactive). In the case of `COCCCNC(=O)[C@@]1(C)c2ccccc2C(=O)N(C(C)C)[C@H]1c1ccc(CO)cc1`, the composite Z-score is reported as 0.466 (inactive). For `C=CCN1C(=O)[C@@]2(Cc3ccccc31)N=C(c1ccc(OCCCO)cc1)O[C@H]2c1ccccc1`, the composite Z-score was 0.302 (inactive). In the case of `CN(C)CCCCCCNC(=O)[C@H]1C[C@H]2C(=O)N[C@@H](CCCCN)C(=O)N2[C@H]1c1cccc(OCCO)c1`, the composite Z-score is reported as 5.67 (inactive). With `COc1cc2c(cc1OC)CN(C(=O)[C@H]1[C@@H]3C(=O)O[C@@H](c4ccccc4)[C@@H](c4ccccc4)N3[C@@H](c3ccc(O)cc3)[C@]13C(=O)Nc1ccccc13)CC2` the composite Z-score was 2.52 (inactive). In the case of `C=CC1(C(=O)OC)CC=C(C(=O)OC)CC1` (centres undefined), the composite Z-score is reported as 0.257 (inactive). With `CCCC=C(CCC)[C@@H](NC(=O)c1cccs1)c1ccc(C(F)(F)F)cc1` the composite Z-score was 0.23 (inactive). In the case of `C=CCNC(=O)[C@@H]1[C@H]2C(=O)O[C@H](c3ccccc3)[C@H](c3ccccc3)N2[C@H](c2ccccc2OCCO)[C@@]12C(=O)N(C(=O)OCCOC)c1ccccc12`, the composite Z-score is reported as 0.318 (inactive). In the case of `COC(=O)C[C@H]1O[C@]2(C(=O)N(C)c3ccccc32)[C@@H](C)[C@@H]1[Si](C)(C)F`, the composite Z-score is reported as 0.448 (inactive). For `C=CCOC(=O)[C@@H]1[C@H]2C(=O)O[C@H](c3ccccc3)[C@H](c3ccccc3)N2[C@H](c2ccc(OCCOC(=O)[C@@H]3C[C@@H]4C(=O)NCC(=O)N4[C@@H]3c3ccc(O)cc3)cc2)[C@@]12C(=O)Nc1ccc(I)cc12`, the composite Z-score was -0.666 (inactive). In the case of `COc1ccc(CCNC(=O)[C@@]2(C)c3ccccc3C(=O)N(C(C)C)[C@H]2c2ccc(CO)cc2)cc1`, the composite Z-score is reported as 0.768 (inactive). With `C=C(CC1([C@@H](NP(=O)(c2ccccc2)c2ccccc2)[C@H]2C[C@@H]2CCCC)CC1)c1ccccc1` the composite Z-score was 0.121 (inactive). In the case of `COC(=O)[C@H](Cc1ccccc1)N1CC2=C[C@@H](C3CC3)n3c(=O)n(C)c(=O)n3[C@H]2[C@@H]1[C@@H](O)Cc1ccccc1`, the composite Z-score is reported as 0.133 (inactive). For `C=C(/C(=C/C[C@H](OC(C)=O)c1ccc(CO)o1)c1cc(C(=O)OC)ccc1OC)C(C)C`, the composite Z-score was 0.72 (inactive). With `[N-]=[N+]=Nc1ccccc1[C@H]1OC(c2ccc(OCCCO)cc2)=N[C@@]1(CCS(=O)(=O)c1ccccc1)C(N)=O` the composite Z-score was 0.211 (inactive). For `COc1cc2c(cc1OC)CN(C(=O)[C@@H]1[C@H]3C(=O)O[C@H](c4ccccc4)[C@H](c4ccccc4)N3[C@H](c3ccccc3OCCO)[C@@]13C(=O)Nc1ccc(C#CCCO)cc13)CC2`, the composite Z-score was 0.252 (inactive). For `C[N+](C)(C)CCCCNC(=O)[C@@H]1C[C@@H]2C(=O)N[C@@H](Cc3ccccc3)C(=O)N2[C@@H]1c1cccc(OCCO)c1`, the composite Z-score was 0.668 (inactive). For `COCCOC(=O)N1C(=O)[C@@]2(c3cc(C#CCC(C(=O)OC)C(=O)OC)ccc31)[C@H](C(=O)Nc1nc3ccccc3s1)[C@H]1C(=O)O[C@H](c3ccccc3)[C@H](c3ccccc3)N1[C@@H]2c1ccccc1OCCO`, the composite Z-score was 0.259 (inactive). With `CCC[C@@H]1C[C@@]1(CCC)[C@@H](NS(=O)(=O)c1cccc2cccnc12)c1ccc(Cl)cc1` the composite Z-score was -0.421 (inactive). With `C=CCNC(=O)[C@@H]1[C@H]2C(=O)O[C@H](c3ccccc3)[C@H](c3ccccc3)N2[C@H](c2ccc(O)cc2)[C@@]12C(=O)N(C(=O)OCCOC)c1ccc(C#CCNC(N)=O)cc12` the composite Z-score was 0.797 (inactive). For `COCCOC(=O)N1C(=O)[C@@]2(c3cc(C#CCCO)ccc31)[C@H](C(=O)N1CCCCCCC1)[C@H]1C(=O)O[C@H](c3ccccc3)[C@H](c3ccccc3)N1[C@@H]2c1ccc(OCCO)cc1`, the composite Z-score was 1.91 (inactive). With `COC(=O)[C@@]1(CCC(=O)OC(C)(C)C)N=C(c2ccc(OCCCO)cc2)O[C@H]1c1ccccc1N=[N+]=[N-]` the composite Z-score was 0.455 (inactive). For `CCCCCN1CC=CC23O[C@@H]4/C=C\CCC(C)OC(=O)C4[C@H]2C(=O)N(C(C)CO)[C@@H]3C1=O` (some centres undefined), the composite Z-score was -0.275 (inactive). In the case of `Cc1ccc(S[C@]2(C(=O)NC3CC3)CC(=O)N(Cc3ccccc3)[C@@H]2c2ccc(CO)cc2I)cc1`, the composite Z-score is reported as -0.35 (inactive). In the case of `O=C1NC(=O)C2C1C=CC(C(O)c1cccs1)N2Nc1ccc(Cl)cc1Cl` (centres undefined), the composite Z-score is reported as -0.196 (inactive). With `C=CCC(OC(C)=O)[C@@H]1[C@@H](N(Cc2ccc(-c3ccccc3)cc2)C(=O)c2cccc3ccccc23)c2cc(OCCCO)ccc2N1C(=O)c1ccc(-c2ccccc2)cc1` (some centres undefined) the composite Z-score was 0.45 (inactive). In the case of `CCOC(=O)C[C@H]1[C@H](OC(=O)c2ccc(C(=O)c3ccccc3)cc2)[C@@H](NC(=O)c2ccccc2)c2cc(OCCCO)ccc2N1C(=O)c1ccc2ccccc2n1`, the composite Z-score is reported as -0.386 (inactive). With `COc1cc2c(cc1O)C(C1CC1)N(Cc1sc3ccccc3c1Cl)CC2` (centres undefined) the composite Z-score was -0.909 (inactive).
